gsp antagonist = antagonists of gsp mutant (McCune-Albright syndrome) | gsp-mutant cells, cAMP HTRF, 30 min | Potency, µM (series often up to 76.9 µM), for the others: at the highest dose activity change, negative = inhibition, actives largely listed as inhibitors | 340,000 compounds, 0.4% hits | AID 624288; calls by dose curve; cell line not stated here;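 further: intracellular cAMP measured with PDE inhibitor Ro 20-1724 present during compound exposure; potency means the concentration at half of the fitted maximal effect; on the % scale 0 is the no-effect control and ±100 the full control effect; nearly all actives have a fitted effect of over 65% in size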
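G418-selected cells were plated in DMEM/10% FBS for 16-24 h at 37C, then treated with compounds plus the PDE inhibitor […] (300 uM solution added) for 30 min at 37C. Intracellular cAMP was measured by HTRF after 30 min lysis at room temperature.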
KCNH2 3.1 block = blocks the human KCNH2 3.1 channel isoform | U2OS KCNH2 3.1, thallium flux FluxOr; active compounds read low | activity change, % (tested at about 1.8 µM) | 340,000 compounds, 0.95% hits | AID 720553;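 active means maximum activity change below -70%; inconclusive means maximum activity change from -70% to -50%; inactive means maximum activity change above -50%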;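 further: thallium influx rate constant from kinetic fluorescence after stimulation buffer; on the % scale 0 is the no-effect control and ±100 the full control effect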
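U2OS cells transduced with KCNH2 3.1 mutant virus (1.77 x 10^8 /mL, 4 h), plated overnight at 37 C, loaded 45 min with FluxOr dye plus Red40 quencher. Thallium flux rate constant from kinetic reads after stimulation buffer, normalised to controls.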
Akt phos inh = Akt phosphorylation inhibition; Neuro2A IGF-stimulated pAkt S473 HTRF, 20 min; active compounds read low; activity change, % for hits at 50 µM; 360,000 compounds, 0.32% hits; AID 651550; in the data active means activity change below about -80%; inconclusive means mostly about -51% to -80%; further: on the % scale 0 is the no-effect control and ±100 the full control effect
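Neuro2A cells in DMEM with 0.5% FBS, overnight at 37 deg C, given compound at single 50 µM final, then IGF (6 nM final) for 20 min at 37 deg C. Lysed; phospho-Akt Ser473 by HTRF after 24 h, 665/615 ratio.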
gsp ag = activates gsp, the McCune-Albright syndrome mutation. gsp mutant cells, cAMP HTRF, 30 min. Potency, µM (top dose mostly 76.9 µM), without a hit: at the highest dose activation (cAMP increase), usual class: activators. 340,000 compounds, 0.13% hits. AID 624287; active means well fitted activation curve with a large enough effect; inconclusive means small, poorly fitted or top-dose-only effect, or another doubt; inactive means no such curve, though single readings can be large or run the other way; cell line not stated here;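 further: phosphodiesterase inhibitor Ro 20-1724 added with compounds to block cAMP breakdown; potency means the concentration at half of the fitted maximal effect; nearly all actives have a fitted effect of over 60% in size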
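Cells in DMEM/10% FBS with G418 were pretreated with compounds in DMSO plus […] (300 uM stock) for 30 min at 37C. cAMP was measured by HTRF (cAMP-d2 plus anti-cAMP antibody-K) after 30 min at room temperature.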
GRP78 ERSR act = induces the endoplasmic reticulum stress response in human glioma cells | U87-MG GRP78 promoter luciferase reporter, 16 h | 420,000 compounds, 0.02% hits | AID 602332 | Potency, µM, without a hit: at the top dose activation, most hits filed as activators; active means well fitted activation curve with a large enough effect; inconclusive means small, poorly fitted or top-dose-only effect; inactive means no such curve, though single readings can be large or run the other way; further: potency means the concentration at half of the fitted maximal effect; series mostly up to about 76 µM; % of control where 0% means no effect; nearly all actives have a fitted effect of over 35% in size
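Stably transfected U87-MG human glioma cells carrying a GRP78-based luminescent sensor were seeded at 1000 cells/well, pin-dosed with compounds and incubated 16 h. Luciferase reagent was then added, and end-point luminescence was read after 10 min at room temperature.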
KCNH2 WT inh = inhibitors of human wildtype KCNH2 potassium channel | Q12809 | U2OS, BacMam KCNH2, thallium flux FluxOr; active compounds read low | activity change, % at 1.84 µM | 340,000 compounds, 0.37% hits;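 active means maximum activity change below -70%; inconclusive means maximum activity change between -70% and -50%; inactive means maximum activity change above -50%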; further: on the % scale 0 is the no-effect control and ±100 the full control effect
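U2OS cells transduced with wild-type KCNH2 virus are loaded with FluxOr dye for 45 min, and thallium flux is measured in kinetic reads before and after stimulation buffer. Rate constants are normalized to DMSO controls.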
Numbers without * were called inactive; i = inactive; ? = inconclusive; nt = no result shown; [ ] = remark or other dose. Only some compounds are listed: those with a hit (about 1.6% of all), similar ones and a draw of the others.

SMILES	gsp antagonist	KCNH2 3.1 block	Akt phos inh	gsp ag	GRP78 ERSR act	KCNH2 WT inh
Cc1ccc(-n2c(Cc3ccccc3)nnc2SCC(=O)NNC(=O)Cc2ccccc2)cc1	-12%	-80*	i	1%	-3%	0
N#Cc1cccc(S(=O)(=O)N2CCN(c3ccnc4cc(Cl)ccc34)CC2)c1	25µM*	-47	i	-32%	-2%	-38
COc1ccccc1-n1cc(CN2CCC3(CCC(CNC(=O)c4ccccc4)O3)CC2)cn1 (stereo not given)	nt	nt	nt	nt	-6%	nt
CCNC(=S)Nc1cccc(S(=O)(=O)Nc2ccccc2OC)c1	-1%	-85*	i	2%[15.4 µM]	-8%	3
Cc1cc(/C=C2\C=Cc3ccccc32)cc(C)c1[N+](=O)[O-]	nt	nt	nt	nt	3%	nt
Cc1ccc2c(C)cc(=S)[nH]c2c1	18%	6	i	22µM*	-1%	-12
COCc1ccc(C(=O)N2CCOc3c(cc(-c4cc(C)c5cccc(OC)c5n4)cc3OC)C2)o1	nt	nt	nt	nt	-3%	nt
Cc1ccc2nc(N(CCN(C)C)C(=O)/C=C/c3cccs3)sc2c1	6%	-101*	i	-41%	-5%	-16
Cc1cc(OC(=O)c2ccccc2Cl)cc(=O)n1C	40µM*	2	i	-18%	5%	0
CC1CN(CCC(=O)NC(c2cccnc2)C(F)(F)F)Cc2cc(Cl)ccc2O1 (stereo not given)	nt	nt	nt	nt	-4%	nt
CC(=O)Nc1ccc(NC(=O)Nc2cccc(Cl)c2)cc1	-4%	5	i	23%	5%	-3
Cc1c2c(c(O)c3c(O)cccc13)C(=O)O[C@H]2C1C(N(C)C)C(O)=C(C(N)=O)C(=O)[C@H]1O (stereo not given in full)	nt	nt	nt	nt	-1%	nt
Cc1ccc2c(=O)c3ccccc3n(CCCN)c2c1C	nt	nt	nt	nt	2%	nt
CCCN1C2CCCC1CC(NC(=O)Nc1ccc(C(C)C)cc1)C2 (stereo not given)	6%	-74*	i	10%	-5%	-10
COc1ccc(-c2oc3ncn4nc(COc5ccccc5)nc4c3c2-c2ccc(OC)cc2)cc1	5%	3	i	-3%	-4%	21
O=c1cc2c(nn1Cc1ccc(Cl)cc1)-c1ccccc1CC2	13%	-95*	i	16%	-2%	-8
Cc1nc(S/C(=C/c2ccc(-c3cc(Cl)ccc3C)o2)C(=O)O)n[nH]1	28µM*	10	i	-25%	-7%	-12
CC(C)c1ccc(COc2ccc(C(=O)N3CCOCC3)cc2)cc1	?	1	i	-46%	1%	-6
CCCCN(C)CCCNC(=O)c1cn(CC)c2ccc(S(=O)(=O)N3CCc4ccccc4C3)cc2c1=O	nt	-91*	i	30%[15.4 µM]	-5%	?
OC(COc1ccc(F)cc1Cl)CN1CCC(Cc2ccccc2)CC1 (stereo not given)	18%	-93*	i	-6%	0%	?
CCn1c(SCC(=O)Nc2ccc(N3CCOCC3)cc2)nnc1-c1ccncc1	-5%	-76*	i	3%	-1%	5
Cc1cnc(-n2ncc(C(=O)NCc3ccncc3)c2C(C)C)nc1-c1ccc(F)cc1	nt	nt	nt	nt	-4%	nt
Cc1ccc(NC(=O)CCC(C(=O)O)N2C(=O)c3ccccc3C2=O)cc1 (stereo not given)	-7%	-141*	i	-35%	-1%	-187*
O=C(Cn1[nH]c(=O)c2ccccc2c1=O)NNC(=O)c1ccccc1	13%	18	i	8%	-2%	-270*
Cc1ccc(N(CC(=O)NCCc2ccc(F)cc2)S(=O)(=O)c2ccc(Cl)c([N+](=O)[O-])c2)c(C)c1	25µM*	-19	i	-31%	-6%	-2
C[C@H](CO)N1C[C@H](C)[C@H](CN(C)C(=O)c2ccccn2)Oc2ncc(Br)cc2C1=O	nt	3	i	-30%	-1%	1
COc1ccc(CN(C(=O)CSc2nnc(-c3c[nH]c4ccccc34)o2)c2ccc(F)cc2)cc1OC	?	-5	i	?	-8%	-280*
Cc1ccc(C(=O)N/C(=C\c2cccs2)C(=O)NCCCN2CCOCC2)cc1	nt	-49	i	-15%[15.4 µM]	-6%	-117*
CC(C)(C)c1ccc(C(=O)CCC(=O)OCC(=O)NCCc2ccc(S(N)(=O)=O)cc2)cc1	32µM*	-15	i	1%	-10%	-12
